Measurements: the supplement of paper PMC8975748
Structures can show the parent of a compound that is named as a salt. ± gives the standard deviation of the averaged measurements.

Key:
[1] = test system: Saccharomyces cerevisiae BY4741 SeMeCo community; assay: mean cell size (pixel area) (pixels); higher = larger cells; settings: 10 µM; 24 h; SM minimal medium
Summary of the method: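 Drug was acoustically predosed into 384-well plates to a final 10 µM in SM medium, and each well received 70 µl of Saccharomyces cerevisiae BY4741 diluted to OD600 = 0.3 from an overnight preculture at OD600 = 1.0. This four-plasmid fluorescent community carries one fluorescent marker per plasmid, and each plasmid complements one auxotrophy. After 24 h, the cells were fixed with paraformaldehyde and imaged by automated confocal microscopy, and Harmony analysis yielded mean cell pixel area per well. Each value is averaged over 3 replicates. Same SeMeCo high-content imaging drug screen: Selleck FDA-approved drugs at 10 µM, 24 h in SM medium, 384-well plates, 3 replicates.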

[2] = test system: Saccharomyces cerevisiae BY4741 SeMeCo community; assay: z-score of subpopulation abundance vs DMSO median, subpopulation auxotrophic for M; higher = larger share of this subpopulation than in DMSO controls; settings: 10 µM; 24 h; SM minimal medium; subpopulation (auxotrophy): M
Summary of the method: (§1)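 Scoring was based on each subpopulation's abundance, expressed as a z-score against the vehicle-well median. A Saccharomyces cerevisiae BY4741 community with four plasmids, each restoring one auxotrophy and encoding a distinct fluorescent protein, was pre-grown overnight to OD600 1.0, diluted to 0.3, and added at 70 µl to 384-well plates acoustically predosed with library drugs (10 µM final). It then grew 24 h in minimal SM medium before paraformaldehyde fixation and automated confocal microscopy, with single-auxotroph fluorescent strains setting thresholds and autofluorescence correction.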

[3] = test system: Saccharomyces cerevisiae BY4741 SeMeCo community; assay: z-score of subpopulation abundance vs DMSO median, subpopulation auxotrophic for L; higher = larger share of this subpopulation than in DMSO controls; settings: 10 µM; 24 h; SM minimal medium; subpopulation (auxotrophy): L
Summary of the method: as §1

[4] = test system: Saccharomyces cerevisiae BY4741 SeMeCo community; assay: z-score of subpopulation abundance vs DMSO median, subpopulation auxotrophic for U; higher = larger share of this subpopulation than in DMSO controls; settings: 10 µM; 24 h; SM minimal medium; subpopulation (auxotrophy): U
Summary of the method: as §1

[5] = test system: Saccharomyces cerevisiae BY4741 SeMeCo community; assay: z-score of subpopulation abundance vs DMSO median, subpopulation auxotrophic for H; higher = larger share of this subpopulation than in DMSO controls; settings: 10 µM; 24 h; SM minimal medium; subpopulation (auxotrophy): H
Summary of the method: as §1

[6] = test system: Saccharomyces cerevisiae BY4741 SeMeCo community; assay: z-score of subpopulation abundance vs DMSO median, subpopulation auxotrophic for LU; higher = larger share of this subpopulation than in DMSO controls; settings: 10 µM; 24 h; SM minimal medium; subpopulation (auxotrophy): LU
Summary of the method: as §1

[7] = test system: Saccharomyces cerevisiae BY4741 SeMeCo community; assay: z-score of subpopulation abundance vs DMSO median, subpopulation auxotrophic for LM; higher = larger share of this subpopulation than in DMSO controls; settings: 10 µM; 24 h; SM minimal medium; subpopulation (auxotrophy): LM
Summary of the method: as §1

[8] = test system: Saccharomyces cerevisiae BY4741 SeMeCo community; assay: z-score of subpopulation abundance vs DMSO median, subpopulation auxotrophic for HM; higher = larger share of this subpopulation than in DMSO controls; settings: 10 µM; 24 h; SM minimal medium; subpopulation (auxotrophy): HM
Summary of the method: as §1

[9] = test system: Saccharomyces cerevisiae BY4741 SeMeCo community; assay: z-score of subpopulation abundance vs DMSO median, subpopulation auxotrophic for HU; higher = larger share of this subpopulation than in DMSO controls; settings: 10 µM; 24 h; SM minimal medium; subpopulation (auxotrophy): HU
Summary of the method: as §1

[10] = test system: Saccharomyces cerevisiae BY4741 SeMeCo community; assay: z-score of subpopulation abundance vs DMSO median, subpopulation auxotrophic for UM; higher = larger share of this subpopulation than in DMSO controls; settings: 10 µM; 24 h; SM minimal medium; subpopulation (auxotrophy): UM
Summary of the method: as §1

[11] = test system: Saccharomyces cerevisiae BY4741 SeMeCo community; assay: z-score of subpopulation abundance vs DMSO median, subpopulation auxotrophic for HL; higher = larger share of this subpopulation than in DMSO controls; settings: 10 µM; 24 h; SM minimal medium; subpopulation (auxotrophy): HL
Summary of the method: as §1

[12] = test system: Saccharomyces cerevisiae BY4741 SeMeCo community; assay: z-score of subpopulation abundance vs DMSO median, subpopulation auxotrophic for HLU; higher = larger share of this subpopulation than in DMSO controls; settings: 10 µM; 24 h; SM minimal medium; subpopulation (auxotrophy): HLU
Summary of the method: as §1

[13] = test system: Saccharomyces cerevisiae BY4741 SeMeCo community; assay: z-score of subpopulation abundance vs DMSO median, subpopulation auxotrophic for HLM; higher = larger share of this subpopulation than in DMSO controls; settings: 10 µM; 24 h; SM minimal medium; subpopulation (auxotrophy): HLM
Summary of the method: as §1

[14] = test system: Saccharomyces cerevisiae BY4741 SeMeCo community; assay: z-score of subpopulation abundance vs DMSO median, subpopulation auxotrophic for HUM; higher = larger share of this subpopulation than in DMSO controls; settings: 10 µM; 24 h; SM minimal medium; subpopulation (auxotrophy): HUM
Summary of the method: as §1

[15] = test system: Saccharomyces cerevisiae BY4741 SeMeCo community; assay: z-score of subpopulation abundance vs DMSO median, subpopulation auxotrophic for LUM; higher = larger share of this subpopulation than in DMSO controls; settings: 10 µM; 24 h; SM minimal medium; subpopulation (auxotrophy): LUM
Summary of the method: as §1

[16] = test system: Saccharomyces cerevisiae BY4741 SeMeCo community; assay: z-score of subpopulation abundance vs DMSO median, subpopulation auxotrophic for HLUM; higher = larger share of this subpopulation than in DMSO controls; settings: 10 µM; 24 h; SM minimal medium; subpopulation (auxotrophy): HLUM
Summary of the method: as §1

[17] = test system: Saccharomyces cerevisiae BY4741 SeMeCo community; assay: z-score of prototroph abundance vs DMSO median; higher = larger share of this subpopulation than in DMSO controls; settings: 10 µM; 24 h; SM minimal medium; subpopulation (auxotrophy): Prototroph
Summary of the method: as §1

| SMILES | mean cell size [1] | z-score of subpopulation abundance [2] | z-score of subpopulation abundance [3] | z-score of subpopulation abundance [4] | z-score of subpopulation abundance [5] | z-score of subpopulation abundance [6] | z-score of subpopulation abundance [7] | z-score of subpopulation abundance [8] | z-score of subpopulation abundance [9] | z-score of subpopulation abundance [10] | z-score of subpopulation abundance [11] | z-score of subpopulation abundance [12] | z-score of subpopulation abundance [13] | z-score of subpopulation abundance [14] | z-score of subpopulation abundance [15] | z-score of subpopulation abundance [16] | z-score of prototroph abundance [17] |
| --- | --- | --- | --- | --- | --- | --- | --- | --- | --- | --- | --- | --- | --- | --- | --- | --- | --- |
| CC(C)N1CCN(c2ccc(OCC3COC(Cn4cncn4)(c4ccc(Cl)cc4Cl)O3)cc2)CC1 (configuration not stated) [Terconazole] | 12.1 ± 0.043 | -1.43 | 0.04 | -0.27 | -0.38 | -0.65 | -0.49 | -1.2 | -0.58 | -0.8 | -0.76 | -0.59 | -0.59 | -0.65 | -0.86 | -0.55 | – |
| Cc1c(-c2ccccc2)oc2c(C(=O)OCCN3CCCCC3)cccc2c1=O [Flavoxate HCl] | 12 ± 0.18 | 0.25 | 0.83 | 0.96 | -0.53 | 1.88 | 0.22 | 0.21 | 0.05 | – | -0.37 | 1.32 | 0.18 | -0.16 | – | 1.01 | -0.85 |
| CS(=O)(=O)c1ccc([C@@H](O)[C@@H](CO)NC(=O)C(Cl)Cl)cc1 [Thiamphenicol] | 12.41 ± 0.061 | -0.68 | 0.13 | – | -0.3 | 0.67 | -0.48 | -0.5 | 0.15 | 0.81 | -0.52 | -0.36 | -0.85 | -0.08 | -0.6 | -0.23 | 0.25 |
| c1cnc2cc3c(cc2n1)[C@@H]1CNC[C@H]3C1 [Varenicline Tartrate] | 12.1 ± 0.23 | -0.55 | -0.32 | -0.22 | 0.28 | -0.66 | 0.09 | -0.22 | -0.05 | -0.54 | 0.16 | -0.4 | 0.76 | -0.72 | -0.39 | 0.16 | – |
| C[C@]12CC[C@@H]3c4ccc(O)cc4CC[C@H]3[C@@H]1C[C@@H](O)[C@@H]2O [Estriol] | 12.41 ± 0.12 | -0.11 | 0.63 | – | 0.24 | -0.08 | 0.01 | -0.18 | -0.16 | -0.62 | -0.01 | -0.08 | 0.3 | -0.83 | -0.23 | -0.69 | – |
| O=C(c1ccc(OCCN2CCCCC2)cc1)c1c(-c2ccc(O)cc2)sc2cc(O)ccc12 [Raloxifene HCl] | 12.2 ± 0.27 | 0.58 | 1.28 | -1.87 | 0.59 | -1.4 | 1.33 | 0.58 | -1.43 | -0.85 | 0.66 | -0.29 | -0.47 | 0.06 | -0.24 | -0.56 | – |
| COc1cnc(NS(=O)(=O)c2ccc(N)cc2)nc1 [Sulfameter] | 12.53 ± 0.07 | 0.05 | -0.37 | 0.75 | -0.43 | 1.19 | -0.51 | 0.07 | -0.1 | 0.21 | -0.38 | -0.26 | 0.42 | 0.14 | 0.64 | -0.07 | – |
| Cc1nnc(NS(=O)(=O)c2ccc(N)cc2)s1 [Sulfamethizole] | 12.3 ± 0.23 | -0.46 | 0.65 | – | – | -0.31 | -0.01 | -1.19 | -0.26 | – | -0.84 | -1.06 | -0.87 | -0.98 | -0.52 | -0.49 | 0.97 |
| CC(C)n1c(/C=C/C(O)CC(O)CC(=O)O)c(-c2ccc(F)cc2)c2ccccc21 (configuration not stated) [Fluvastatin Sodium] | 12.1 ± 0.16 | 6.6 | -1.3 | – | 6.45 | 1.08 | -0.26 | 17.4 | 7.53 | – | 7.24 | 4.2 | 21.3 | 12.8 | 4.75 | 14 | -11 |
| CC(C(=O)O)c1ccc(C(=O)c2cccs2)cc1 (configuration not stated) [Suprofen] | 12.4 ± 0.17 | -0.68 | 0.48 | – | -0.25 | -0.41 | 0.42 | -0.73 | -0.02 | -0.8 | -0.36 | 0.03 | -0.28 | -1.16 | -0.07 | -0.2 | 0.24 |
| C[C@@H](CN1CC(=O)NC(=O)C1)N1CC(=O)NC(=O)C1 [Dexrazoxane HCl (ICRF-187, ADR-529)] | 12.49 ± 0.096 | 0.18 | -1.96 | 0.64 | -0.64 | -0.36 | -1.65 | -0.36 | -0.7 | 0.22 | -1.52 | -1.07 | -0.81 | -0.23 | – | -0.79 | – |
| CN1CCN(c2cc3c(cc2F)c(=O)c(C(=O)O)cn3-c2ccc(F)cc2)CC1 [Difloxacin hydrochloride] | 12.1 ± 0.29 | 0.06 | -0.28 | -0.57 | -2.54 | -0.13 | -0.31 | -0.76 | -0.87 | -0.52 | -1.38 | -0.55 | -0.2 | -0.72 | – | 0.23 | 0.85 |
| COc1ccc2cc([C@H](C)C(=O)O)ccc2c1 [Naproxen] | 13 ± 0.17 | -1.11 | -0.03 | -1.21 | 0.45 | -1.6 | -0.86 | -0.37 | -1.2 | -2.93 | 0.23 | -0.86 | 1.33 | -1.97 | – | -0.08 | 2.14 |
| CCc1nn(CCCN2CCN(c3cccc(Cl)c3)CC2)c(=O)n1CCOc1ccccc1 [Nefazodone hydrochloride] | 12.38 ± 0.1 | -0.42 | 0.67 | -0.01 | – | 0.49 | -0.3 | 0.55 | 0.21 | -0.31 | 0.71 | 0.16 | 0.6 | -0.23 | – | 0.44 | -1.27 |
| CN(C/C=C/C#CC(C)(C)C)Cc1cccc2ccccc12 [Terbinafine HCl] | 12.27 ± 0.088 | 1.09 | -0.84 | 1.03 | -0.56 | 0.54 | -0.74 | -0.78 | 0.89 | – | -0.47 | -0.09 | -0.22 | 1.65 | 0.47 | 1 | – |
